In PubChem BioAssay (NCI) one finds growth data, which are given here for seven molecules.

The structures appear in SMILES notation. Compounds without any hit were thinned out: in the full panel of roughly 83,000, 20% have a hit.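 Compound tested at a single concentration for 48 hours in 96-well plates; a percent growth value below 10 was scored as active.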 Values without a mark were called inactive. The source made the active and inactive calls.

Holding throughout (test): NCI-60 one-dose screen, 48 h (100 = growth as untreated, 0 = no growth, -100 = all killed)
Conditions in all cases: 10 µM unless noted

Experiment [1] deals with SK-MEL-2 melanoma.
Experiment [2] concerns EKVX NSCLC.
The test system of experiment [3] is SN12C renal.
Experiment [4] relates to UO-31 renal.
The subject of experiment [5] is TK-10 renal.
The subject of experiment [6] is ACHN renal.
For experiment [7], the system named is CAKI-1 renal.
For experiment [8], the system named is A498 renal.
Experiment [9] has as its system CCRF-CEM leukemia.
For experiment [10], the system named is MOLT-4 leukemia.
For experiment [11], the system named is SR leukemia.
Experiment [12] has as its system RPMI-8226 leukemia.
In experiment [13] the test system is OVCAR-8 ovarian.
The subject of experiment [14] is OVCAR-5 ovarian.
Experiment [15] relates to OVCAR-4 ovarian.
Experiment [16] has as its system SK-OV-3 ovarian.
Experiment [17] relates to IGROV1 ovarian.
Experiment [18] concerns OVCAR-3 ovarian.
The subject of experiment [19] is HS 578T breast.
Experiment [20] deals with NCI/ADR-RES ovarian.

As for `Cc1ccc(C(CN(C)C)C(=O)c2ccccc2)cc1` (stereo not given), the growth was 49.7% in experiment [1]; 68.7% in experiment [2]; 36.4% in experiment [3]; 53.5% in [4]; 44.8% in experiment [5]; -2.93% (active) in experiment [6]. The growth in experiment [7] was 52.4%; in experiment [8] it was 60.6%; in experiment [9], -9.16% (active); in [10], -9.61% (active); in experiment [11], -29.2% (active); in experiment [12], -41% (active). In addition, the growth in experiment [13] is 14.5%; in experiment [14], 65.9%; in [15], 33.2%; in experiment [16], 97.6%; in [17], 88.9%; in experiment [18], -8.33% (active). The growth in experiment [19] was 83.5%; in experiment [20] it was 49.7%.
On to `CC(C)c1cccc(C#N)c1`, for which the growth in [1] was 120%; in experiment [2], 94%; in experiment [3], 97.3%; in experiment [4], 98.7%; in [5], 121%; in [6], 115%. The growth in [7] is 98.9%; in [8], 92.3%; in experiment [9] it was 90%; in [10] it was 101%; in experiment [11], 97.1%; in [12], 106%. Also, the growth in [13] is 95.1%; in experiment [14] it was 112%; in experiment [15] it was 101%; in experiment [16], 106%; in experiment [17], 115%; in experiment [18], 111%. Also, the growth is 101% in experiment [19] and 91% in experiment [20].
Regarding `CSC1=N/C(=C\c2cccc(OCc3ccc(Cl)cc3)c2)C(=O)N1`, the growth in experiment [1] was 87.9%; in experiment [2], 75.5%; in [3], 80.9%; in experiment [4], 67.2%; in experiment [5], 78.9%; in experiment [6] it was 87.1%. Moreover, the growth in experiment [7] was 80.6%; in [8], 62.1%; in [9], 98.3%; in experiment [10], 90.5%; in experiment [11], 80.9%; in experiment [12], 67.7%. For the same molecule, the growth in experiment [13] was 86.1%; in [14], 106%; in experiment [15] it was 56.9%; in experiment [16] it was 98.5%; in experiment [17], 86.7%; in experiment [19], 104%. Also, the growth in [20] was 79%.
Consider `CC(C)c1ccc2c(c1)CCC1C2CCCC1(C)NCc1ccccc1` (stereo not given), for which the growth in experiment [1] was 26.8%; in [2], 80.3%; in [3], 66.9%; in experiment [4], 45.4%; in experiment [5], 95%; in experiment [6], 90.6%. The growth in experiment [7] was 63.1%; in experiment [8], 91.5%; in [9], 48.3%; in [10], 39.9%; in experiment [11], 0.88% (active); in [12], -35.2% (active). Moreover, the growth in experiment [13] is 91.5%; in experiment [14], 53.5%; in [15] it was 67.7%; in [16], 86.4%; in [17], 84.2%; in experiment [18], 80.4%. The growth in experiment [20] was 62.7%.
Consider `Cc1ccccc1Nc1n[nH]c(Cc2ccccc2)n1`, for which the growth is 83.8% in experiment [1]; 103% in [2]; 104% in experiment [3]; 86% in [4]; 90% in experiment [5]; 106% in [6]. For the same molecule, the growth was 101% in experiment [7]; 102% in experiment [8]; 97.8% in experiment [9]; 70.2% in [10]; 99.7% in experiment [11]; 93.8% in [12]. For the same molecule, the growth in experiment [13] is 98.1%; in experiment [14] it was 111%; in [15], 112%; in [16], 105%; in experiment [18], 106%; in experiment [19] it was 98.9%.
Turning to `C=C(c1ccc(C(=O)NCCCn2ccnc2)cc1)c1cc2c(cc1C)C(C)(C)CCC2(C)C`, the growth in experiment [1] is 55.9%; in experiment [2], 27.1%; in [3], 19.5%; in experiment [4] it was -20.4% (active); in [5] it was 84.9%; in experiment [6], -16.6% (active). Also, the growth in experiment [7] was -35.6% (active); in [8] it was 116%; in [9], 13.5%; in [10], 11.1%; in [11], -27.2% (active); in experiment [12] it was 22.7%. Also, the growth in experiment [13] was 40%; in experiment [14], 33.3%; in [15], 37%; in experiment [16] it was 4.17% (active); in experiment [17], 7.28% (active); in experiment [19], 59.7%. For the same molecule, the growth in experiment [20] was 5.05% (active).
As for `CCOC(=O)Cn1c(-c2nonc2NC(=O)c2ccccc2F)nc2ccccc21`, the growth in experiment [1] is 78%; in experiment [2], 71.1%; in [3] it was 57.9%; in experiment [4], 54.5%; in [5], 66.1%; in [6] it was 46.5%. Also, the growth is 25% in [7]; 82.5% in experiment [8]; 42.3% in experiment [9]; 25% in experiment [10]; 10.8% in experiment [11]; 40.6% in experiment [12]. Also, the growth is 38.8% in experiment [13]; 75% in experiment [14]; 90.8% in [15]; 75% in [16]; 46.3% in [17]; 56.7% in experiment [18]. In addition, the growth in experiment [19] was 73.1%; in experiment [20], 55.7%.
